Results reported in PubChem BioAssay (NCATS).
Results filed as inconclusive are left out. Calls of active or inactive are those of the source. Calls come from the whole dose curve; as a rule, active = well fitted curve in the direction sought with a large enough effect; inconclusive = small, poorly fitted or top-dose-only effect, or another doubt; inactive = no such curve, though single readings can be large; an effect the other way counts as inactive or inconclusive.

Legend:
[1] = qHTS for Inhibitors of Plasmodium falciparum (DD2) proliferation (AID 504314);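 note: parasite DNA measured by SYBR Green fluorescence after red cell lysis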
In short: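 Erythrocytes infected with P. falciparum (0.3% parasitemia, 2.5% hematocrit final) were incubated with compounds for 72 h at 37C, 5% CO2. Parasite DNA was detected by SYBR Green I fluorescence after saponin/Triton lysis, normalized to artemisinin (0.29 uM) and DMSO controls.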

[2] = qHTS for Inhibitors of Plasmodium falciparum (GB4) proliferation (AID 504315); note: nearly all actives have a fitted effect of over 50% in size
In short: (§1)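 Erythrocytes infected with P. falciparum line (0.3% parasitemia, 2.5% hematocrit final) incubated with compounds 72 h at 37 °C, 5% CO2; SYBR Green lysis buffer added, fluorescence read next day. Normalized to 0.29 uM artemisinin and DMSO.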

[3] = qHTS for Inhibitors of Plasmodium falciparum (7G8) proliferation (AID 504316); note: series mostly up to about 6.7 µM; nearly all actives have a fitted effect of over 65% in size
In short: as §1

[4] = qHTS for Inhibitors of Plasmodium falciparum (HB3) proliferation (AID 504318); note: nearly all actives have a fitted effect of over 60% in size
In short: as §1

[5] = qHTS for Inhibitors of Plasmodium falciparum (CP250) proliferation (AID 504320)
In short: as §1

Measured: Potency

CCN1C(=O)N[C@H](c2ccccc2)C(C(C)=O)=C1C
inactive: all assays above

COCC(=O)N1CCc2nc(-c3ccc(OC)cc3C)c3c(c2C1)CO[C@@H](c1ccccc1)C3
inactive: all assays above

CC#CCN1c2ccccc2[C@]23C[C@@H](C(=O)OC)N(C(=O)COCc4ccccc4)C2=NC(C(=O)OC)=C(C(=O)OC)[C@H]13
inactive: all assays above

COC(=O)CC1c2ccccc2C=C(C)N1C(=O)OC (stereo not given)
inactive: all assays above

CC(C)C(=O)N[C@@H]1CCCN1C(=O)C=Cc1ccccc1
inactive: all assays above

C=CCOC(=O)N[C@@H](c1ccc(Br)cc1)C(C(C)=O)C(C)=O
inactive: all assays above

CC1(OC(=O)CCc2ccccc2)C(=O)C=C2C=C(c3ccc(C#N)cc3)N(CCN3CCOCC3)C=C2C1=O (stereo not given)
inactive: all assays above

COC(=O)C1=C(C(=O)OC)[C@@H]2N(C)c3ccc(OC)cc3[C@@]23C[C@@H](C(=O)OC)N(C(=O)COCc2ccccc2)C3=N1
inactive: all assays above

COc1ccc(N2C=C3C(=O)C(C)(OC(=O)CCc4ccccc4)C(=O)C=C3C=C2c2ccc(C#N)cc2)cc1 (stereo not given)
inactive: all assays above

CCOC(=O)CNC(=O)O[C@@H]1C(=O)c2cc(OC)ccc2O[C@H]1c1ccc(OC)c(Br)c1
inactive: all assays above

C[C@H]1Cc2c(-c3ccccc3)nc3c(c2CO1)CN(S(=O)(=O)c1ccc(C#N)cc1)CC3
inactive: all assays above

COC(=O)C1=C(C(=O)OC)[C@@H]2N(C)c3ccc(OC)cc3[C@@]23C[C@@H](C(=O)OC)N(C(=O)C2CCC2)C3=N1
inactive: all assays above

CCN1C(=O)N[C@@H](c2ccc(Br)cc2)C(C(C)=O)=C1C
inactive: all assays above

CC(C)CN1C=C2C(=O)C(C)(OC(=O)C3CCCC3)C(=O)C=C2C=C1c1ccsc1 (stereo not given)
inactive: all assays above

C=CCN1c2ccccc2[C@]23C[C@@H](C(=O)OC)N(C(=O)c4ccco4)C2=NC(C(=O)OC)=C(C(=O)OC)[C@H]13
inactive: all assays above

CC(C)CON=C1C[C@@H](O)[C@@H](O)[C@@H]2[C@H]3C(=O)N(c4cccc(Oc5ccccc5)c4)C(=O)[C@@H]3CC[C@H]12
inactive: all assays above

CCCCC1=CC2=CC(=O)C(C)(OC(=O)CC)C(=O)C2=CN1CCN1CCOCC1 (stereo not given)
inactive: all assays above

COc1cccc(CC(=O)N2CCc3nc(-c4ccccc4)c4c(c3C2)CO[C@@H](C)C4)c1
inactive: all assays above

CC1(OC(=O)c2cnc3ccccc3n2)C(=O)C=C2C=C3CCCN3C=C2C1=O (stereo not given)
inactive: all assays above

COc1ccc(NC(=O)N2CCc3nc(COc4ccccc4)c4c(c3C2)CO[C@@H](C)C4)cc1
inactive: all assays above

C=CCN1C=C2C(=O)C(C)(OC(=O)CCC(=O)OC)C(=O)C=C2C=C1C1CC1 (stereo not given)
inactive: all assays above

CCOC(=O)CN1C(=O)N[C@@H](c2cccs2)C(C(=O)OC)=C1C
inactive: all assays above

COC(=O)C1=C(C)N(Cc2ccccc2)C(=O)NC1c1ccco1 (stereo not given)
inactive: all assays above

C=CCN1c2ccccc2[C@]23C[C@@H](C(=O)OC)N(C(=O)CC(C)C)C2=NC(C(=O)OC)=C(C(=O)OC)[C@H]13
inactive: all assays above

CCCCc1nc2c(c3c1C[C@H](C)OC3)CN(C(=O)Nc1ccc(OC)cc1)CC2
inactive: all assays above
